# This is part of a sample that, as a whole, favours compounds with a hit. Of some 83,000 tested, about 20% had one in any assay.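 Each cell line was grown in a 96-well plate and treated with one concentration of compound for 48 hours. Values below 10 were considered active.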 Unmarked numbers belong to inactive results. Activity calls are given as the source filed them.
# Legend:
# Experiment in all cases: NCI-60 one-dose screen, 48 h (100 = growth as untreated, 0 = no growth, -100 = all killed)
# [1] = system: SK-MEL-2 melanoma; details: 10 µM unless noted
# [2] = system: EKVX NSCLC; details: 10 µM unless noted
# [3] = system: SN12C renal; details: 10 µM unless noted
# [4] = system: UO-31 renal; details: 10 µM unless noted
# [5] = system: TK-10 renal; details: 10 µM unless noted
# [6] = system: ACHN renal; details: 10 µM unless noted
# [7] = system: CAKI-1 renal; details: 10 µM unless noted
# [8] = system: A498 renal; details: 10 µM
# [9] = system: HL-60(TB) leukemia; details: 10 µM unless noted
# [10] = system: CCRF-CEM leukemia; details: 10 µM unless noted
# [11] = system: SR leukemia; details: 10 µM unless noted
# [12] = system: OVCAR-8 ovarian; details: 10 µM unless noted
# [13] = system: OVCAR-5 ovarian; details: 10 µM unless noted
# [14] = system: OVCAR-4 ovarian; details: 10 µM unless noted
# [15] = system: SK-OV-3 ovarian; details: 10 µM unless noted
# [16] = system: IGROV1 ovarian; details: 10 µM unless noted
# [17] = system: OVCAR-3 ovarian; details: 10 µM unless noted
# [18] = system: HS 578T breast; details: 10 µM unless noted
# [19] = system: MOLT-4 leukemia; details: 10 µM unless noted
# [20] = system: RPMI-8226 leukemia; details: 10 µM unless noted
Compound,growth [1],growth [2],growth [3],growth [4],growth [5],growth [6],growth [7],growth [8],growth [9],growth [10],growth [11],growth [12],growth [13],growth [14],growth [15],growth [16],growth [17],growth [18],growth [19],growth [20]
CC(=O)OCc1cc[c]([Hg][Cl])o1,64.9%,78.8%,55.9%,83.1%,127%,60.8%,25.9%,123%,-25.1% (active),-20% (active),-20.3% (active),36.8%,43.9%,62.9%,71%,11.3%,0.253% (active),57.5%,–,–
CC1=C(CNO)C2=C(C)C3(CC3)[C@@](C)(O)C(=O)C2=C1,-44.4% (active),9.85% (active),18.7%,-57.7% (active),-0.334% (active),-48.3% (active),-9.31% (active),-70.9% (active),8.14% (active),73.9%,–,34.5%,1.01% (active),-8.4% (active),–,-8.2% (active),-16.5% (active),40.2%,51%,99.4%
Cc1ccc(S(=O)(=O)C(Cl)(Cl)Cl)cc1,97.5%,101%,98.7%,97.3%,89.5%,105%,87.9%,103%,91.1%,–,89.4%,96.2%,96.8%,105%,82.5%,99%,110%,96.1%,79.6%,–
O=C1Nc2ccccc2C2c3cccn3-c3ccccc3CN12 (configuration not stated),6.54% (active),67.8%,69.4%,60%,71.8%,81.6%,63.4%,41.1%,44.6%,–,19%,63.3%,82.3%,71.7%,46.7%,62.9%,41.7%,64.2%,29.3%,55.2%
N#CC1(c2ccccc2)CCN(Cc2ccccc2)CC1,99.6%,96.2%,114%,108%,88.4%,98%,94.7%,64.8%,102%,86.3%,–,104%,98%,113%,107%,115%,–,96.3%,107%,77%
NC(=Nc1ccccc1)N[N+](=O)[O-],127%,94%,102%,92%,103%,114%,97.6%,110%,38.7%,52.1%,–,119%,91.4%,96.5%,98.4%,121%,110%,97.5%,89.2%,–
NC(=S)c1cn(C2OC(CO)C(O)C2O)c2ncnc(N)c12 (configuration not stated),-58.1% (active),-4.9% (active),-10.5% (active),-9.32% (active),-29.5% (active),-6.08% (active),-36.6% (active),-32.5% (active),-72.9% (active),-40.6% (active),-50.4% (active),3.53% (active),-29.6% (active),-7.48% (active),17%,0.391% (active),-26.2% (active),-25.4% (active),–,-39.8% (active)
C/C(=C\c1ccn(-c2ccc(N)cc2C(F)(F)F)n1)[C@@H]1C[C@@H]2O[C@]2(C)CCC[C@H](C)[C@H](O)[C@@H](C)C(=O)C(C)(C)[C@@H](O)CC(=O)O1,18.1%,33.7%,22.6%,38.2%,39.8%,50%,31.4%,-4.95% (active),-0.118% (active),–,12.2%,17.4%,24.1%,69.7%,–,43.5%,12.5%,-10.7% (active),9.23% (active),5.57% (active)
CC(=O)O[C@H]1CC[C@H]2[C@@H]3CC=C4c5nc(-c6ccccc6)sc5CC[C@]4(C)[C@H]3CC[C@]12C,82%,79.6%,85.5%,78.2%,92.4%,91.8%,67.5%,75.2%,82.1%,–,8.39% (active),77.9%,75.9%,87.2%,94.5%,97.2%,92.9%,64.2%,46.1%,-37.3% (active)
ClCCN(CCCl)c1ccc(-n2cnc3c(Cl)ncnc32)cc1,69%,28.7%,47.8%,-85.9% (active),84.7%,-82.1% (active),-88.2% (active),95.2%,-9.68% (active),–,-29.2% (active),35.1%,117%,–,90.5%,-84.5% (active),–,49.5%,7.06% (active),59.6%
O=C(CCl)c1ccc([N+](=O)[O-])o1,-7.05% (active),96.2%,-38.1% (active),-8.81% (active),-39.4% (active),-40.6% (active),-95.1% (active),101%,-68.9% (active),-74.9% (active),–,8.79% (active),-72.8% (active),2.25% (active),102%,1.46% (active),–,40.9%,-52.8% (active),-47.7% (active)
C[Se]C(=O)c1ccccc1OC(C)=O,75.4%,33.2%,69%,33%,27.5%,85.9%,64.4%,66.5%,32.8%,63.3%,–,35.1%,54.3%,85.3%,118%,46.1%,55.3%,35.3%,54.8%,88.6%
O=C1C(Cl)=C(N2CCOCC2)C(=O)c2ccccc21,119%,96.9%,105%,51.8%,127%,78.4%,6.93% (active),93.8%,-36.6% (active),-27.6% (active),-37.1% (active),68.2%,119%,37.7%,110%,-47.2% (active),-58.3% (active),116%,–,-3.69% (active)
CC1(C)[C@H](O)[C@H](F)C[C@@]2(C)Oc3ccc(C(=O)Nc4ccc5c(c4)NC(=O)C54CCN(CCCCC#N)CC4)cc3C[C@H]12,28.8%,82.1%,69.9%,31.5%,59.1%,43.1%,56.5%,–,30.5%,13.8%,10.4%,62.5%,62.9%,64.9%,17.7%,63.2%,–,–,-19.5% (active),-12.6% (active)
COc1ccc(N(CC(=O)NCCC[Te]c2ccccc2)C(=O)CCSC2=C(C)C(=O)c3ccccc3C2=O)cc1,-49.6% (active),-2.22% (active),-8.2% (active),-29.3% (active),8.99% (active),-51.4% (active),-25.5% (active),-32.2% (active),–,–,–,8.05% (active),-57.4% (active),20.2%,-55.6% (active),-68.3% (active),-40.4% (active),-10.3% (active),–,-40.9% (active)
CCOC(=O)N1CC1,105%,84%,95.8%,80.7%,112%,94.8%,95.1%,111%,–,–,-20.9% (active),101%,97.1%,93.1%,111%,93.5%,111%,112%,–,91.2%
CC(C)COC(C[N+](=O)[O-])C(Cl)(Cl)Cl (configuration not stated),115%,97.2%,105%,97.2%,105%,107%,102%,84.6%,–,113%,94.7%,101%,109%,101%,106%,103%,115%,119%,103%,116%

# Source: PubChem BioAssay (NCI)
